Source: PubChem BioAssay
Values joined by “and” are separate entries in the source; they are usually repeats but may differ in a detail not shown here. Equal values may be shown once. Active and inactive are the calls of the source.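 The calls were made as follows, unless noted: active = normalized viability below 100% at a tested concentration; inactive = the rest.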

Legend:
[1] = P. berghei load reduction in hepatocytes – cell-based, HepG2, luciferase luminescence, HepG2 viability, primary screen (AID 624349; in the data active = parasite load remaining mostly below about 12%, no sharp cut-off; inactive = mostly above about 10%;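 also: 100% = mean of DMSO negative control wells on the same plate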); conditions: P. berghei liver stage in HepG2, luciferase luminescence, concentration not given here; parasite load remaining: stronger effect = lower value; viability: measured here: HepG2 viability without parasites
[2] = signal quenchers or enhancers, Cy5 substrate/SSB – biochemical, NIH Clinical Collection, E. coli SSB, artefact control for HCV NS3 helicase inhibitor project (AID 743268; call rule not given here); conditions: Cy5-oligo bound E. coli SSB, fluorescence interference
[3] = system: Hepatitis C virus NS3 helicase; test: blockers of NS3h binding to DNA – biochemical, fluorescence polarization, NIH Clinical Collection, primary screen (AID 743270; call rule not given here); conditions: NS3 helicase binding to Cy5-dT15 DNA, stronger effect = higher value, concentration not given here
[4] = target: Single-stranded DNA-binding protein (Escherichia coli (strain K12)) (UniProt P0AGE0); test: SSB-ssDNA binding inhibitors – biochemical, fluorescence polarization, NIH Clinical Collection, counter-screen for HCV NS3 helicase inhibitor project (AID 743271; in the data active = inhibition above about 28%); conditions: E. coli SSB-DNA binding, stronger effect = higher value, concentration not given here
[5] = compounds distorting NS3 helicase fluorescence signal – biochemical, NIH Clinical Collection, artefact control for HCV NS3 helicase inhibitor project (AID 743272; call rule not given here;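 also: HCV NS3 helicase with a Cy5 labelled single stranded DNA probe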); conditions: fluorescence interference counterscreen, HCV NS3 helicase assay; stronger effect = lower value
[6] = modulation of C. elegans fzo-1 (AID 1259413; call rule not given here;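 also: fzo-1 mutant C. elegans worms in liquid wells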); conditions: C. elegans fzo-1 modulator screen, mean read-out; stronger effect = higher value
[7] = MELAS cybrid and Rieske KO viability enhancers – cell-based, MELAS cybrids, Rieske KO mouse fibroblasts, CellTiter-Glo, primary screen (AID 1508586;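 active = mean z-score across replicates of 1.96 or higher in either the MELAS or the Rieske mutant cell line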;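 also: z relative to plate mean and SD of compound and empty wells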); conditions: low glucose
[8] = drug combination growth inhibition, ovarian cancer – cell-based, oncology-focused library, rucaparib conditional, profiling panel (AID 1508598); conditions: patient-derived ovarian cancer cells, CellTiter-Glo viability, 144 h, stronger effect = lower value
F380Y = test: BK channel mutant inhibitors and activators – cell-based, U2OS BacMam, thallium flux, beta subunits, selectivity assay, profiling panel (AID 1259406;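 active = thallium flux through the channel raised or lowered by more than 3 SD from vehicle-only wells, actives on both sides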;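 also: initial slope of Thallos dye fluorescence rise after thallium is added; log ratio against the mean of 0.3% DMSO vehicle wells on the same plate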); conditions: U2OS BacMam BK variants, at 30 µM
F380Y/beta1 = test: as above; conditions: U2OS BacMam BK variants, at 30 µM
F380Y/beta2Delta = test: as above; conditions: U2OS BacMam BK variants, at 30 µM
F380Y/beta4 = test: as above; conditions: U2OS BacMam BK variants, at 30 µM
[9] = target: Calcium-activated potassium channel subunit alpha-1 (Homo sapiens) + Leucine-rich repeat-containing protein 26 (Homo sapiens) (UniProt Q12791+Q2I0M4); test: as above; conditions: U2OS BacMam BK variants, F380Y/Slo1WT/gamma1, at 30 µM
R275C = test: as above; conditions: U2OS BacMam BK variants, at 30 µM
R275C/beta1 = test: as above; conditions: U2OS BacMam BK variants, at 30 µM
R275C/beta2Delta = test: as above; conditions: U2OS BacMam BK variants, at 30 µM
R275C/beta4 = test: as above; conditions: U2OS BacMam BK variants, at 30 µM
R275C/Slo1WT/beta2 = test: as above; conditions: U2OS BacMam BK variants, at 30 µM
[10] = viability loss with induced miR-34 in A549 – imaging, A549 dox-inducible miR-34, nuclei and caspase counts, primary screen (AID 1347080;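 active = compounds whose cell count with miR-34 switched on is under 0.7 times the count with it off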); conditions: A549 miR-34 inducible, Hoechst nuclei count, 48 h
[11] = MELAS cybrid survival, CellTiter-Glo 48 h, stronger effect = higher value
[12] = Rieske KO mouse fibroblast survival, CellTiter-Glo 72 h
[13] = stronger effect = lower value, cell number ratio, induced over uninduced
[14] = measured here: relative caspase fold change +Dox/-Dox
[15] = measured here: total cells with miR-34 induction, stronger effect = lower value
[16] = measured here: total cells without miR-34 induction

Chain of Calcium-activated potassium channel subunit alpha-1 (Homo sapiens) + Leucine-rich repeat-containing protein 26 (Homo sapiens) (Q2I0M4 whole entry, looked up, one chain of several): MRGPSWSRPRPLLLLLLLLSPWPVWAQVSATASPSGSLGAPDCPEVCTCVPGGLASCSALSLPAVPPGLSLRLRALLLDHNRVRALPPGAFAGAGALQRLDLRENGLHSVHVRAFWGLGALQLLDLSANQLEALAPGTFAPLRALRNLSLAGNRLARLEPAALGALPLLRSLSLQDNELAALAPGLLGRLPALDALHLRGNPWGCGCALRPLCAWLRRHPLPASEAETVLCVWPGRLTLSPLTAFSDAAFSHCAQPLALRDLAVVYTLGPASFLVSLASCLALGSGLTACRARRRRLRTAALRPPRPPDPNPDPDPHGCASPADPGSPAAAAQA

Nc1nc(Cl)nc2c1ncn2[C@H]1C[C@H](O)[C@@H](CO)O1
inactive: parasite load remaining [1] 10.3% | fluorescence ratio [2] 1.02 | inhibition [3] -1.09% | inhibition [4] -3.54% | fluorescence ratio [5] 0.99 | mean signal [6] 237 | viability ([8]; at 0.000305 µM, OCI-C5x cells, with rucaparib 10 µM, 100% = cells with rucaparib alone) 104% | viability ([8]; at 0.000305 µM, OCI-C5x cells, without rucaparib) 113% | viability ([8]; at 0.000305 µM, OCI-P5x cells, with rucaparib 20 µM, 100% = cells with rucaparib alone) 106% | viability ([8]; at 0.000305 µM, OCI-P5x cells, without rucaparib) 108% | viability ([8]; at 0.00122 µM, OCI-C5x cells, with rucaparib 10 µM, 100% = cells with rucaparib alone) 101% | viability ([8]; at 0.00122 µM, OCI-C5x cells, without rucaparib) 115% | viability ([8]; at 0.00122 µM, OCI-P5x cells, with rucaparib 20 µM, 100% = cells with rucaparib alone) 108% | viability ([8]; at 0.00122 µM, OCI-P5x cells, without rucaparib) 110% | viability ([8]; at 0.00488 µM, OCI-C5x cells, without rucaparib) 113% | viability ([8]; at 0.00488 µM, OCI-P5x cells, with rucaparib 20 µM, 100% = cells with rucaparib alone) 106% | viability ([8]; at 0.00488 µM, OCI-P5x cells, without rucaparib) 106% | viability ([8]; at 0.0195 µM, OCI-C5x cells, with rucaparib 10 µM, 100% = cells with rucaparib alone) 111% | viability ([8]; at 0.0195 µM, OCI-C5x cells, without rucaparib) 111% | viability ([8]; at 0.0195 µM, OCI-P5x cells, with rucaparib 20 µM, 100% = cells with rucaparib alone) 108% | viability ([8]; at 0.0781 µM, OCI-C5x cells, with rucaparib 10 µM, 100% = cells with rucaparib alone) 105% | viability ([8]; at 0.0781 µM, OCI-C5x cells, without rucaparib) 109% | viability ([8]; at 0.0781 µM, OCI-P5x cells, with rucaparib 20 µM, 100% = cells with rucaparib alone) 107% | viability ([8]; at 0.313 µM, OCI-C5x cells, with rucaparib 10 µM, 100% = cells with rucaparib alone) 112% | log fold change Tl+ flux (F380Y) -0.0268 | log fold change Tl+ flux (F380Y/beta1) -0.0427 | log fold change Tl+ flux (F380Y/beta2Delta) -0.00452 | log fold change Tl+ flux (F380Y/beta4) -0.0201 | log fold change Tl+ flux [9] -0.0394 | log fold change Tl+ flux (R275C) 0.0195 | log fold change Tl+ flux (R275C/beta1) 0.022 | log fold change Tl+ flux (R275C/beta2Delta) 0.0372 | log fold change Tl+ flux (R275C/beta4) 0.000993 | log fold change Tl+ flux (R275C/Slo1WT/beta2) 0.0197
3.04: z-score [7, 12]
active: viability ([8]; at 0.00488 µM, OCI-C5x cells, with rucaparib 10 µM, 100% = cells with rucaparib alone) 96% | viability ([8]; at 0.0195 µM, OCI-P5x cells, without rucaparib) 91.4% | viability ([8]; at 0.0781 µM, OCI-P5x cells, without rucaparib) 76.7% | viability ([8]; at 0.313 µM, OCI-C5x cells, without rucaparib) 95.6% | viability ([8]; at 0.313 µM, OCI-P5x cells, with rucaparib 20 µM, 100% = cells with rucaparib alone) 88.9% | viability ([8]; at 0.313 µM, OCI-P5x cells, without rucaparib) 50.8% | viability ([8]; at 1.25 µM, OCI-C5x cells, with rucaparib 10 µM, 100% = cells with rucaparib alone) 95.8% | viability ([8]; at 1.25 µM, OCI-C5x cells, without rucaparib) 94.4% | viability ([8]; at 1.25 µM, OCI-P5x cells, with rucaparib 20 µM, 100% = cells with rucaparib alone) 50.8% | viability ([8]; at 1.25 µM, OCI-P5x cells, without rucaparib) 37% | viability ([8]; at 5 µM, OCI-C5x cells, with rucaparib 10 µM, 100% = cells with rucaparib alone) 72.5% | viability ([8]; at 5 µM, OCI-C5x cells, without rucaparib) 54.1% | viability ([8]; at 5 µM, OCI-P5x cells, with rucaparib 20 µM, 100% = cells with rucaparib alone) 35.7% | viability ([8]; at 5 µM, OCI-P5x cells, without rucaparib) 18.1%
1.38: z-score [7, 11]
71.4%: viability [1]

C=CCc1ccc(O)c(-c2ccc(O)c(CC=C)c2)c1
1.37 and 0.714: fold change [10, 14]
8192 and 9270: cell count [10, 15]
8280 and 10100: cell count [10, 16]
active: log fold change Tl+ flux (F380Y) 0.306 | log fold change Tl+ flux (F380Y/beta1) 0.643 | log fold change Tl+ flux (F380Y/beta2Delta) 0.34 | log fold change Tl+ flux (F380Y/beta4) 0.501 | log fold change Tl+ flux [9] 0.418 | log fold change Tl+ flux (R275C/beta1) 0.387 | log fold change Tl+ flux (R275C/beta2Delta) 0.524 | log fold change Tl+ flux (R275C/beta4) 0.697 | log fold change Tl+ flux (R275C/Slo1WT/beta2) 0.149
0.74: z-score [7, 12]
70.3%: viability [1]
inactive: parasite load remaining [1] 18.8% | fluorescence ratio [2] 0.94 | inhibition [3] 5.94% | inhibition [4] 5.29% | fluorescence ratio [5] 0.94 | mean signal [6] 216 | fold change [10, 13] 0.989 and 0.916 | z-score [7, 11] -0.24 | log fold change Tl+ flux (R275C) 0.0538

CC1CNc2c(cccc2S(=O)(=O)N[C@@H](CCCN=C(N)N)C(=O)N2CC[C@@H](C)C[C@@H]2C(=O)O)C1 (some centres not stated)
11700: cell count [10, 16]
1.15: fold change [10, 14]
10400: cell count [10, 15]
inactive: parasite load remaining [1] 91.7% and 25.6% | fluorescence ratio [2] 1.01 | inhibition [3] -2.77% | inhibition [4] -0.1% | fluorescence ratio [5] 0.96 | mean signal [6] 269 | fold change [10, 13] 0.891 | z-score [7, 11] -0.605 and 0.47 | log fold change Tl+ flux (F380Y) -0.00418 | log fold change Tl+ flux (F380Y/beta1) 0.00744 | log fold change Tl+ flux (F380Y/beta2Delta) 0.0133 | log fold change Tl+ flux (F380Y/beta4) 0.00267 | log fold change Tl+ flux [9] -0.0355 | log fold change Tl+ flux (R275C) -0.0227 | log fold change Tl+ flux (R275C/beta1) -0.0183 | log fold change Tl+ flux (R275C/beta2Delta) -0.0418 | log fold change Tl+ flux (R275C/beta4) -0.0138 | log fold change Tl+ flux (R275C/Slo1WT/beta2) 0.0382
75.9% and 68%: viability [1]
-0.277 and -0.497: z-score [7, 12]
